Assay results taken from PubChem BioAssay AID504329 (Southern Research Specialized Biocontainment Screening …, 2011).
Among all 340,000 compounds or so, about 1,000 (0.29%) were called active. Cut-off read from the data, not from the text of the source: inconclusive = inhibition above about 27% without an active follow-up result; inactive = below that. These entries were drawn from the full list. Results with a measured potency or affinity are listed apart.

assay: NS1A inhibition, H1N1 influenza, cell based functional assay (AID 504329); conditions: percent inhibition, at 12.5 µM, hits give high values

| Compound | inhibition |
| --- | --- |
| Nc1oc2ccccc2c1C(=O)Cc1ccccc1O[C@@H]1O[C@H](CO)[C@@H](O)[C@H](O)[C@H]1O | -10.9% (inactive) |
| COc1cccc(NC(=O)CSc2nc(C)cs2)c1 | -1.99% (inactive) |
| COC(=O)c1ccc(NC(=O)CSc2nn3c(=O)c(C)nnc3s2)cc1 | 8.48% (inactive) |
| COc1ccc(NC(=O)CSc2nnc(C)c(=O)n2N)cc1 | 3.72% (inactive) |
| COc1cccc(NC(=O)CSc2nnc(C)s2)c1 | -8.01% (inactive) |
| CC(C)Oc1ccc(-c2cc(=O)[nH]c(=O)[nH]2)cc1 | 2.31% (inactive) |
| Cc1c(C(=O)OCC(=O)Nc2cccc(S(N)(=O)=O)c2)oc2c1ccc1ccccc12 | -6.11% (inactive) |
| Cc1cc(=O)n2c3ccccc3n(CC(O)CN3CCC(C)CC3)c2c1C#N (centres undefined) | -2.23% (inactive) |
| O=C(c1cccc(Cl)c1)N1CCN(C2CCCCCC2)CC1 | -6.08% (inactive) |
| O=C(Nc1nccs1)c1ccc(COc2ccccc2)o1 | -27.9% (inactive) |
| COc1ccc(-c2nc(N)n(C(=O)Cc3ccccc3)n2)cc1 | 0.25% (inactive) |
| Oc1ccc(Cl)cc1/C=N/c1nccs1 | -1.76% (inactive) |
| Cc1ccc(O)c(N=Nc2nccs2)c1 | 26.6% (inactive) |
| O=C(OCC(=O)N1CCN(c2ccccc2)CC1)c1ccc2ncsc2c1 | 3.79% (inactive) |
| CC(C)(CO)NS(=O)(=O)c1ccc2c(c1)C(=O)c1cc(S(=O)(=O)NC(C)(C)CO)ccc1-2 | -3.45% (inactive) |
| COc1ccc(C(=O)NC2CCc3ccccc32)cc1OC1CCN(C(C)=O)CC1 (centres undefined) | -1.94% (inactive) |
| CS(=O)(=O)N1CCc2cc(S(=O)(=O)NCCNS(=O)(=O)c3ccc4c(c3)CCN4S(C)(=O)=O)ccc21 | -9.03% (inactive) |
| Fc1cccc(CN2CCSCC2)c1 | -2.65% (inactive) |
| O=C(NCC(c1ccco1)N1CCc2ccccc21)C(=O)Nc1ccc(F)cc1F (centres undefined) | -6.42% (inactive) |
| O=[N+]([O-])c1ccccc1/C=N/Nc1nccnc1Cl | 1.6% (inactive) |
| Cc1nc2ccccc2nc1N/N=C/c1ccc(O)cc1 | 13.5% (inactive) |
| Oc1cccc(C=NNc2ccccn2)c1 | -19.8% (inactive) |

| Compound | inhibition |
| --- | --- |
| Oc1ccc(/C=N/Nc2cccc(Cl)n2)c(O)c1 | 10.3% (inactive) |
| CCN(CC)S(=O)(=O)c1ccc(N/N=C/c2ccc(O)cc2)nc1 | 7.84% (inactive) |
| Clc1nccnc1N/N=C/c1ccc(Br)cc1 | -20.8% (inactive) |
| Cc1cc(N/N=C/c2ccc(O)cc2O)c2ccccc2n1 | 0.21% (inactive) |
| CCN(CC)S(=O)(=O)c1ccc(N/N=C/c2cc(OC)ccc2O)nc1 | 5.6% (inactive) |
| CC(C)(NO)/C(=N/O)c1cccs1 | 3.4% (inactive) |
| CC(C(=O)N1CCc2ccccc21)N1CCN(c2cccc(C(F)(F)F)c2)CC1 (centres undefined) | -0.63% (inactive) |
| CCOC(=O)CSC1=N/C(=C\c2ccc(OC)c(OC)c2)C(=O)N1C | 2.72% (inactive) |
| COc1ccc(-c2ccc3nnc(SCC(=O)N4CCCC4)n3n2)cc1 | -5.09% (inactive) |
| O=C(Nc1nccs1)c1cccnc1Cl | -9.22% (inactive) |
| CCc1nnc(NCn2nc(C)cc2C)s1 | 6.15% (inactive) |
| Oc1ccc(/C=N/Nc2nccnc2Cl)cc1 | 5.54% (inactive) |
| Oc1ccc(/C=N/Nc2ccnc3cc(Cl)ccc23)c(O)c1 | -16% (inactive) |
| C=CCc1c(C)nc(C)nc1N/N=C/c1ccc(F)cc1 | -0.47% (inactive) |
| C=CCc1c(C)nc(C)nc1N/N=C/c1ccccc1 | -4.1% (inactive) |
| Cc1c(OCC(F)(F)F)ccnc1CSc1nc2ccccc2[nH]1 | -9.09% (inactive) |
| CCOc1ccc(OCCC(=O)N(CCCOC)c2c(N)n(Cc3ccccc3)c(=O)[nH]c2=O)cc1 | -2.75% (inactive) |
| O=C1NC(=O)c2cc3ccccc3cc21 | -8.8% (inactive) |
| O=C(Cn1ccccc1=O)NCc1ccc(F)cc1 | -15.8% (inactive) |
| Cc1cccc(NC2=C(NCCO)C(=O)c3ccccc3C2=O)c1 | 26.8% (inactive) |
| O=C1C(Cl)=C(Nc2ccc(O)cc2)C(=O)c2ccccc21 | 13.6% (inactive) |
| COc1ccc(C2=C(Nc3ccccc3)c3ccccc3C2=O)cc1 | -2.55% (inactive) |

| Compound | inhibition |
| --- | --- |
| CCOc1ccc(NC2=CC(=O)C(=O)c3ccccc32)cc1 | -7.73% (inactive) |
| COC1=C(Nc2ccccc2)C(=O)C(OC)=C(Nc2ccccc2)C1=O | 8.96% (inactive) |
| NC1=C(Br)C(=O)c2ccccc2C1=O | 1.89% (inactive) |
| COc1ccc(NC2=C(c3ccc(OC)cc3)C(=O)c3ccccc32)cc1 | 5.77% (inactive) |
| COc1ccc(NC2=C(NCCO)C(=O)c3ccccc3C2=O)cc1 | 23.4% (inactive) |
| CSCCC(=O)NC1CCCN(CCc2ccccc2)C1 (centres undefined) | -10.8% (inactive) |
| O=C(NC1=NCCS1)c1cc(-c2cccs2)nc2ccccc12 | 1.99% (inactive) |
| Clc1cccc(CN2CCCCCCC2)c1Cl | -8.07% (inactive) |
| COc1cc(C2NC(=O)NC(C)=C2C(=O)OC2CCC(C)CC2)ccc1O (centres undefined) | -1.48% (inactive) |
| CCC(=O)Nc1nc(-c2ccccc2)nc(SC)c1C(C)=O | 5.59% (inactive) |
| O=C(NCCCN1CCCC1=O)C(=O)NCC1OCCCN1S(=O)(=O)c1cc(F)ccc1F (centres undefined) | -6.67% (inactive) |
| Cc1ccc(C(=O)N2CCN(c3ccc(NC(=O)c4cccnc4Cl)cc3)CC2)cc1 | 0.28% (inactive) |
| COC1=C(Nc2ccc(OC)cc2)C(=O)C(OC)=C(Nc2ccc(OC)cc2)C1=O | 0.15% (inactive) |
| Cc1ccc(NC2=C(N3CCCCC3)C(=O)c3ccccc3C2=O)cc1 | 28.7% (inactive) |
| COc1ccc(NC2=C(NC(C)=O)C(=O)c3ccccc3C2=O)cc1 | 0.92% (inactive) |
| COc1ccc(C2=C(Nc3ccc(C)cc3)c3ccccc3C2=O)cc1 | -3.38% (inactive) |
| O=C1C(Cl)=C(Nc2ccccc2)C(=O)c2ccccc21 | -3.5% (inactive) |
| CC(=O)c1ccc(NC2=C(N3CCOCC3)C(=O)c3ccccc3C2=O)cc1 | 3.86% (inactive) |
| CCN(CC)c1ccc(NC2=C(Cl)C(=O)c3ccccc3C2=O)cc1 | 27.5% (inactive) |
| Cc1ccc(NC2=C(Cl)C(=O)c3ccccc3C2=O)cc1 | 2.23% (inactive) |
